From PubChem BioAssay come the findings set out here.

Activity calls are given as the source filed them.

In assay [1] the test system is PRMT1 (protein arginine N-methyltransferase 1). In words: PRMT1 binders on small-molecule microarrays, primary screen, biochemical, small-molecule microarray, 635 nm fluorescence (AID 1088).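 Note: binding of Prmt1 protein to compounds spotted on small-molecule microarray slides.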 As to conditions: small-molecule microarray binding, higher = more signal.
The nature of assay [2]: yeast growth modulation, basal conditions, primary screen, YJM789 clinical isolate, OD600, 24 h (AID 1089).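 Note: growth of clinical yeast isolate S. cerevisiae YJM 789 seeded 1000 cells per well; test concentration not given here.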 The following applies: S. cerevisiae YJM789 growth, higher = more signal, called active from +8 up or from −8 down.
The nature of assay [3]: fission yeast growth modulation, primary screen, strain 972, OD600, 24 h, no modulator (AID 1090).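 Note: basal condition with compound alone and no growth modifier present; test concentration not given here.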 The following applies: S. pombe 972 growth, higher = more signal, called active from +8 up or from −8 down.
Assay [4] in a line: S. cerevisiae growth modulation with rapamycin, primary screen, strain BY4716, OD600, 96 h (AID 1091). Note: test concentration not given here. The following applies: higher = more signal, called active from +8 up or from −8 down.
Assay [5] concerns the target Torsin-1A-interacting protein 2 (Homo sapiens) (UniProt Q8NFQ8). Kind of assay: LULL1 binders on small-molecule microarray, primary screen, cell lysate, human LULL1 lysate, 635/667 nm fluorescence (AID 1092).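 Note: probe is lysate of COS7 cells overexpressing human LULL1; score merges per-feature 667 nm fluorescence with signal-to-noise.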 The following applies: hLULL1 lysate binding, 635 nm fluorescence, higher = more signal.
Assay [6] is described as follows: E. coli growth modulation, two-sided OD650, primary screen, E. coli filamentation project, strain DRC41, 24 h (AID 1093).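 Note: MC1000 strain lacking acrAB efflux and sulA so SOS filamentation is blocked; test concentration not given here.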 The following applies: OD650, 24 h, higher = more signal, called active from +8 up or from −8 down.
The nature of assay [7]: small-molecule microarray binders of probe aLefty2, primary screen, biochemical, biotinylated probe, 635/667 nm fluorescence (AID 1094).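 Note: score merges spot fluorescence near 667 nm with spot signal-to-noise ratio.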 The following applies: higher = more signal.
Assay [8] has as its system Noggin (protein binding on small-molecule microarray). Kind of assay: Noggin binders on small-molecule microarray, primary screen, biochemical, 635/667 nm fluorescence (AID 1095).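 Note: score merges 667 nm feature fluorescence with signal to noise over triplicate slides.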 As to conditions: 635 nm fluorescence, higher = more signal.
Assay [9] concerns the target Neurogenic locus notch homolog protein 3 (Homo sapiens) (UniProt Q9UM47). Kind of assay: NOTCH3 binders on small-molecule microarray, primary screen, biochemical, 635/667 nm fluorescence (AID 1096). As to conditions: NOTCH3 binding, 635 nm fluorescence, higher = more signal.
Assay [10] is described as follows: small-molecule microarray binders of probe aEGFR, primary screen, biochemical, biotinylated probe, 635/667 nm fluorescence (AID 1097).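 Note: probe is a biotinylated anti-EGFR antibody binding compounds printed on slides; score combines fluorescence near 667 nm and signal to noise of each spot.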 The following applies: higher = more signal.
For assay [11], the system named is Plasmodium falciparum Sir2 (PF13_0152, Sir2A). Kind of assay: pfSir2 binders on small-molecule microarrays, primary screen, biochemical, small-molecule microarray, 635 nm fluorescence (AID 1098).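 Note: score merges spot fluorescence intensity with its signal-to-noise ratio.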 The following applies: small-molecule microarray binding, fluorescence 635 nm; higher = more signal.
Assay [12] in a line: small-molecule microarray binders of probe aDKK1, primary screen, biochemical, biotinylated probe, 635/667 nm fluorescence (AID 1099).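 Note: score merges 667nm spot fluorescence with signal to noise across triplicate slides; reference of the scale not given here.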 The following applies: higher = more signal.
Assay [13] can be described thus: small-molecule microarray binders of probe aCHRDL2, primary screen, biochemical, biotinylated probe, 635/667 nm fluorescence (AID 1100). The following applies: higher = more signal.
A short description of assay [14]: splicing luciferase reporter signal modulators, primary screen, spliceosome inhibition project, cell-based, HEK293, splice +/- reporter (AID 1101).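 Note: HEK293 cells carrying a splicing-competent luciferase reporter gene; test concentration not given here.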 The following applies: luminescence, 24 h, higher = more signal, called active from +8 up or from −8 down. For orientation: A reporter such as luciferase makes a cellular process visible.
Assay [15] addresses Fibroblast growth factor 10 (Homo sapiens) (UniProt O15520). In words: FGF10 binders on small-molecule microarrays, primary screen, biochemical, small-molecule microarray, 635 nm fluorescence (AID 1102). As to conditions: FGF10 binding, fluorescence 635 nm, higher = more signal.
Assay [16] concerns glycogen synthase kinase-3 (GSK3A per assay name; protocol says GSK3B). In words: GSK3 binders on small-molecule microarrays, primary screen, biochemical, small-molecule microarray, 635 nm fluorescence, GSK3A (AID 1103). Note: the record names both GSK3A and GSK3B. The following applies: small-molecule microarray binding, fluorescence 635 nm; higher = more signal.
Assay [17] deals with Epidermal growth factor receptor (Homo sapiens) (UniProt P00533). Kind of assay: EGFR binders on small-molecule microarrays, primary screen, biochemical, small-molecule microarray, 635 nm fluorescence (AID 1104).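 Note: score merges 667 nm emission intensity with spot signal to noise over triplicate slides.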 The following applies: EGFR binding, higher = more signal.
Assay [18] deals with Follistatin-related protein 3 (Homo sapiens) (UniProt O95633). Kind of assay: FSTL3 binders on small-molecule microarrays, primary screen, biochemical, small-molecule microarray, 635 nm fluorescence (AID 1105).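 Note: score merges emission near 667 nm and signal to noise per printed spot across three slides.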 The following applies: FSTL3 binding, higher = more signal.
Assay [19] addresses Dickkopf-related protein 1 (Homo sapiens) (UniProt O94907). Kind of assay: DKK1 binders on small-molecule microarrays, primary screen, biochemical, small-molecule microarray, 635 nm fluorescence scan (AID 1106).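 Note: score merges emission near 667 nm with signal to noise over three replicate slides.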 The following applies: DKK1 binding, higher = more signal.
For assay [20], the system named is Inhibin beta A chain (activin A). In words: INHBA (activin A) binders on microarrays, primary screen, biochemical, small-molecule microarray, 635 nm fluorescence scan (AID 1107).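 Note: mouse activin A protein probed at 4.33 µg/mL on printed slides; score merges bound-protein fluorescence near 667 nm with spot signal-to-noise.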 The following applies: small-molecule microarray binding, higher = more signal.

Torsin-1A-interacting protein 2 (Homo sapiens), sequence (Q8NFQ8 whole entry, looked up): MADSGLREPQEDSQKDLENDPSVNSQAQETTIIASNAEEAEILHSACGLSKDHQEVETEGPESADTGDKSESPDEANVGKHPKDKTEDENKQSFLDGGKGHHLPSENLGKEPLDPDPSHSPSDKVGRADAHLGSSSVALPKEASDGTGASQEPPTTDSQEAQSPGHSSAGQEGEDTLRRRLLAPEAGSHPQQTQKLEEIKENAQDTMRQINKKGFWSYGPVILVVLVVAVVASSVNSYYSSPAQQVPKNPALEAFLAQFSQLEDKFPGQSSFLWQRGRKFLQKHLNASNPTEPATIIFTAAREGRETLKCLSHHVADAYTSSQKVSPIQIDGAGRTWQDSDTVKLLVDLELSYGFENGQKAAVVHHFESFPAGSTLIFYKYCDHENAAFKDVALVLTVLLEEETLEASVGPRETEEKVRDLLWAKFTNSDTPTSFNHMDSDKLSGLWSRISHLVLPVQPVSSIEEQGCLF
Fibroblast growth factor 10 (Homo sapiens), sequence (O15520 whole entry, looked up): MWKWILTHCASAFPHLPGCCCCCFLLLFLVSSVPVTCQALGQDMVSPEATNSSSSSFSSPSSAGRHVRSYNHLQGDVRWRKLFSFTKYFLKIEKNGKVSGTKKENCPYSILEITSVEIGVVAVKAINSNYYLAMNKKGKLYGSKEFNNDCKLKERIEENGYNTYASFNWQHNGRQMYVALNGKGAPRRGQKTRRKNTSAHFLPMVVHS
Epidermal growth factor receptor (Homo sapiens), sequence (P00533 whole entry, looked up): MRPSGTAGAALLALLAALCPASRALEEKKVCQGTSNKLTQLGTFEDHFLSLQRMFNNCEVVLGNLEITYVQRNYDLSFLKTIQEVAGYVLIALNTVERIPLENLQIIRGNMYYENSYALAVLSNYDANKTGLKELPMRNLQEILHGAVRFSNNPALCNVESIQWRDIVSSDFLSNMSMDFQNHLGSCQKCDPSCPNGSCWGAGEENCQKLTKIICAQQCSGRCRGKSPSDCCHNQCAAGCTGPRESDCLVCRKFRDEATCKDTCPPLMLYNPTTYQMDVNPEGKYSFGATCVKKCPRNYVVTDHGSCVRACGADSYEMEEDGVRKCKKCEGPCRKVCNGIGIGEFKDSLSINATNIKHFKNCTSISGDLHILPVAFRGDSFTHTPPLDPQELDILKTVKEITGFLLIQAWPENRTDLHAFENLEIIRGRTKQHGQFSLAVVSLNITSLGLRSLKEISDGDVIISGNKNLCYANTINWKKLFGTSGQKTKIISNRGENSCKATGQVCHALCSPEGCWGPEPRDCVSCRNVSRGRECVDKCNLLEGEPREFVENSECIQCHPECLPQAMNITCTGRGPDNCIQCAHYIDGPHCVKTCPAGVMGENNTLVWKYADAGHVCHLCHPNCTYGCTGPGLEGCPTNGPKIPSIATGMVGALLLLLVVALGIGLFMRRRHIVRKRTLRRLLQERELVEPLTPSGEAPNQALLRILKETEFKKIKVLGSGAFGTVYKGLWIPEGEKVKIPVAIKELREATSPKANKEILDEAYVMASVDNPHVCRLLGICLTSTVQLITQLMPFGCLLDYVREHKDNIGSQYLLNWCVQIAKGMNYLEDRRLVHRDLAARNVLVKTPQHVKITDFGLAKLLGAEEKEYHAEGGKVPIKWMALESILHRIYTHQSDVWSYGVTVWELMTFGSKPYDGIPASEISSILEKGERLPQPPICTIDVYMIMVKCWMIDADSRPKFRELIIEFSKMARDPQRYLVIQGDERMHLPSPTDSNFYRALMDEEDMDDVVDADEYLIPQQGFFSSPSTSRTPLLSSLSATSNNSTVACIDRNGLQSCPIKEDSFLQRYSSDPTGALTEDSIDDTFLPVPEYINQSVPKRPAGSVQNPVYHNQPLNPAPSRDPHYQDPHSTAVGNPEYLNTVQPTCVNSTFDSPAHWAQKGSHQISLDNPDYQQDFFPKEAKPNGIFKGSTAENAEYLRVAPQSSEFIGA
Neurogenic locus notch homolog protein 3 (Homo sapiens), sequence (Q9UM47 whole entry, looked up): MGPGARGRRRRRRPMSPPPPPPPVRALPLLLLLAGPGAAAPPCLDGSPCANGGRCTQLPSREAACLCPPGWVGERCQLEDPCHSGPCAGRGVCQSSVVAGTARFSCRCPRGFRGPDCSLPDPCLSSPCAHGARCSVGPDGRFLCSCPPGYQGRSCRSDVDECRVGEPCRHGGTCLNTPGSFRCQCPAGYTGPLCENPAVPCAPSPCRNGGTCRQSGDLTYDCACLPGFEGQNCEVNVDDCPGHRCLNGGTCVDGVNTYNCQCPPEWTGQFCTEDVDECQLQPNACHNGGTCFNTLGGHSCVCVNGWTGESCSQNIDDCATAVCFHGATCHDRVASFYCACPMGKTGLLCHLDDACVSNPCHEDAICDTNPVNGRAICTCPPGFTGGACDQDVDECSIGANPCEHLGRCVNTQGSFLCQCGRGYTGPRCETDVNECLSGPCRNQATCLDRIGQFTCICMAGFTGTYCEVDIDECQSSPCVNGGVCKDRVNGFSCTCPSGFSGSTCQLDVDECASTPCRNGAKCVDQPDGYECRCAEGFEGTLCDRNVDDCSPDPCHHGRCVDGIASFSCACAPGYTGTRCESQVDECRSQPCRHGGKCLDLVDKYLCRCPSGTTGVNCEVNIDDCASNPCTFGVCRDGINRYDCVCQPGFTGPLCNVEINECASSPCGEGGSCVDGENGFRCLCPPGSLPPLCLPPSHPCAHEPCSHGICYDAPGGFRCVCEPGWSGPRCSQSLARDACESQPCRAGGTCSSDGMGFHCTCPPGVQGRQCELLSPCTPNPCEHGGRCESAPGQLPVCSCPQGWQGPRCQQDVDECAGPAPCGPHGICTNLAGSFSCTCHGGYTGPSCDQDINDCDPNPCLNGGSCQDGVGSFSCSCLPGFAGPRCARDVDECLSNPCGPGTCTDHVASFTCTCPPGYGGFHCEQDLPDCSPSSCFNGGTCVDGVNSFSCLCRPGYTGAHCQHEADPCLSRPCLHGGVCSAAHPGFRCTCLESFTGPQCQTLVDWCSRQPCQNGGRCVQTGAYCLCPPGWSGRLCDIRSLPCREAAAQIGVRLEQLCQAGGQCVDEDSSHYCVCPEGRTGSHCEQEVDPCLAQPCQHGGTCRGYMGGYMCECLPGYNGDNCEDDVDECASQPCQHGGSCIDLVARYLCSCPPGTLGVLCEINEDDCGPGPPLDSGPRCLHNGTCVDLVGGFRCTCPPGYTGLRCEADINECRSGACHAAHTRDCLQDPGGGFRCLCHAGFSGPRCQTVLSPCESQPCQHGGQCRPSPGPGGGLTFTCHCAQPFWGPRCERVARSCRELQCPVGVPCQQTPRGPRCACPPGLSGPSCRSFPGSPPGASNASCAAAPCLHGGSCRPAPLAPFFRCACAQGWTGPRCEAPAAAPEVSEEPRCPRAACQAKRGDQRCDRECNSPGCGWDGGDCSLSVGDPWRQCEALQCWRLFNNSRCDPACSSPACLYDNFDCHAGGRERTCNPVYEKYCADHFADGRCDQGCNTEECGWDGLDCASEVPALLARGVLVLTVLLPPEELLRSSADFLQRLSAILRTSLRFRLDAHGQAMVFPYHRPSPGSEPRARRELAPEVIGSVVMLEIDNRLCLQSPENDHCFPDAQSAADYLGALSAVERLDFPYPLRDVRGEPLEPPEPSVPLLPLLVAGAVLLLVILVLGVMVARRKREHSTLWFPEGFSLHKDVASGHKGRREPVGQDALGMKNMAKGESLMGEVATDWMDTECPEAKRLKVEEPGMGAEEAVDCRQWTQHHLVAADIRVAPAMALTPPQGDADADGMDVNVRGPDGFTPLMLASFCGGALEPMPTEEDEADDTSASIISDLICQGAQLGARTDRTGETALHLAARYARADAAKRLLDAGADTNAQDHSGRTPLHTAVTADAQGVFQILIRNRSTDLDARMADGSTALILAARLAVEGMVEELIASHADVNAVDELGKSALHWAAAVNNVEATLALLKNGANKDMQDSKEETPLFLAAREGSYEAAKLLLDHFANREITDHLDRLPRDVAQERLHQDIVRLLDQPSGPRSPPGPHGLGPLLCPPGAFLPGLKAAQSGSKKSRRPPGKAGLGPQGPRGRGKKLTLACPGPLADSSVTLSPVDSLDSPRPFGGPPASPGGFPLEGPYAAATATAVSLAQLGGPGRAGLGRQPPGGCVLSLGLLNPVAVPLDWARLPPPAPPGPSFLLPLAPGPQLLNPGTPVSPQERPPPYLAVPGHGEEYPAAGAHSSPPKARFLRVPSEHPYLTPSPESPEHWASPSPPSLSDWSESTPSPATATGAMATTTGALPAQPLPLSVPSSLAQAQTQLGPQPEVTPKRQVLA
Follistatin-related protein 3 (Homo sapiens), sequence (O95633 whole entry, looked up): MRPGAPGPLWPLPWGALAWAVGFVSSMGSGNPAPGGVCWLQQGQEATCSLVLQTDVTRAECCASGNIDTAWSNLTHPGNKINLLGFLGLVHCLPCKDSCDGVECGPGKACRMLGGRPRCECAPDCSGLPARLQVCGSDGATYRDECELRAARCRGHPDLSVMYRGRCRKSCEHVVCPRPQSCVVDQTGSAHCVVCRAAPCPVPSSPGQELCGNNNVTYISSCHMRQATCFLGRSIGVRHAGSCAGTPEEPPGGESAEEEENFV
Dickkopf-related protein 1 (Homo sapiens), sequence (O94907 whole entry, looked up): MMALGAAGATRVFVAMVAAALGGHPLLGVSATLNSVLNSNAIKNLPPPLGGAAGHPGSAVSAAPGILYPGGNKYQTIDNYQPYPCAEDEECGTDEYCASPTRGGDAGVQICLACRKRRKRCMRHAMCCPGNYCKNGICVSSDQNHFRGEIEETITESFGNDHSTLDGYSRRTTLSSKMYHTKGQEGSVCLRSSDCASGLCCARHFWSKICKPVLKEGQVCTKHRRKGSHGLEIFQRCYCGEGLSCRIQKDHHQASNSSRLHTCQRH

Take `COc1ccc([Si](C)(C)[C@H]2[C@H](CCn3cc([C@H](O)c4ccccc4)nn3)O[C@@]3(C(=O)N(C)c4c(Br)cc(C)cc43)[C@@H]2C)cc1`: the composite z-score in assay [1] is 0.661; in assay [5] it was -0.168; in [7], -0.138; in [8] it was 1.96; in [9] it was -0.615; in [10], -0.179. For the same compound, the composite z-score is -0.34 in assay [11]; -0.189 in assay [12]; 0.387 in assay [13]; 0.574 in assay [15]; 0.0322 in assay [16]; -0.597 in [17]. Besides, the composite z-score in assay [18] was -0.499; in assay [19], 0.335; in [20] it was 0.227. Besides, the z-score in assay [2] is 0.31 (inactive); in assay [3] it was 0.467 (inactive); in [4] it was 1.34 (inactive); in assay [6] it was 0.832 (inactive); in [14], -0.923 (inactive).
Regarding `CC(C)C[C@H]1NC(=O)[C@@H](C)NC(=O)[C@@]23C(=O)N[C@@H](Cc4ccccc4)C2[C@H](C)[C@@]2(C)O[C@H]2C3/C=C/C/C=C\CNC1=O` (stereo not given in full), the composite z-score in [1] was 0.938; in [5], 1.28; in [7], -0.221; in assay [8] it was 0.407; in [9], 0.596; in [10], -0.0615. Further, the composite z-score is 1.13 in assay [11]; -0.334 in assay [12]; -0.585 in assay [13]; 0.509 in assay [15]; -0.164 in assay [16]; 0.634 in [17]. Further, the composite z-score in [18] came out at 0.638; in assay [19], 0.389; in assay [20], 1.29. Further, the z-score in [2] was -0.904 (inactive); in [3], -0.721 (inactive); in [4], -0.651 (inactive); in assay [6] it was -0.64 (inactive); in assay [14], -0.0326 (inactive).
As to `C=CCC(OC(C)=O)[C@@H]1[C@@H](N(Cc2ccc(-c3cccc(C(F)(F)F)c3)o2)C(=O)Cc2ccc(OC)cc2)c2cc(OCCCO)ccc2N1C(=O)c1ccc2ccccc2n1` (stereo not given in full), the composite z-score in assay [1] is -0.538; in assay [5], 0.806; in [7], -0.0998; in [8] it was -0.306; in assay [9], -0.412; in [10] it was -0.0828. Also, the composite z-score was 0.51 in [11]; -0.107 in assay [12]; 0.621 in assay [13]; 0.104 in assay [15]; -1.24 in assay [16]; -0.567 in [17]. The composite z-score in assay [18] was 0.0391; in [19], 0.062; in [20] it was 1.58. Moreover, the z-score is 0.195 (inactive) in [2]; 0.153 (inactive) in assay [3]; -0.44 (inactive) in assay [4]; -0.555 (inactive) in assay [6]; -0.492 (inactive) in assay [14].
With `COCCOC(=O)N1C(=O)[C@@]2(c3cc(C#CCNC(N)=O)ccc31)[C@H](C(=O)NC[C@H](O)c1ccccc1)[C@H]1C(=O)O[C@H](c3ccccc3)[C@H](c3ccccc3)N1[C@@H]2c1ccc(OCCO)cc1`, the composite z-score was 1.55 in [1]; 2.5 in assay [5]; -0.0083 in [7]; 0.683 in assay [8]; 1.16 in [9]; -0.0828 in assay [10]. The composite z-score was 1.44 in [11]; 0.398 in assay [12]; 0.782 in assay [13]; 0.872 in assay [15]; 0.939 in assay [16]; 0.565 in assay [17]. The figures for the composite z-score in assay [18], in assay [19] and in assay [20] were 0.898, 0.301 and 0.649, respectively. Moreover, the z-score in assay [2] is 2.39 (inactive); in [3], 1.54 (inactive); in [4], 4.57 (inactive); in assay [6], 0.383 (inactive); in assay [14], -0.204 (inactive).
In the case of `COCCn1c(C(=O)N2CCCC2)cc2c1C[C@H]1CN(C(=O)c3ccccc3)[C@@](Cc3ccccc3)(C(=O)OC)[C@@H]21`, the composite z-score in assay [1] amounted to 1.28; in [5] it was 3.11; in assay [7], 0.907; in assay [8], 0.386; in assay [9] it was 0.805; in assay [10], 0.827. The composite z-score was 1.06 in assay [11]; 0.592 in assay [12]; 0.268 in assay [13]; 1.15 in assay [15]; 1.26 in assay [16]; -0.273 in assay [17]. In addition, the figures for the composite z-score in assay [18], in assay [19] and in assay [20] were 0.166, 0.257 and 0.693, respectively. In addition, the z-score in assay [2] was 0.448 (inactive); in [3], 0.105 (inactive); in assay [4], 0.573 (inactive); in assay [6], 0.0508 (inactive); in assay [14] it was -1.09 (inactive).
